Data from PubChem BioAssay (EPA / NIEHS).
Values joined by “and” are separate entries in the source; they are usually repeats but may differ in a detail not shown here. Identical values can stand only once. Records with an inconclusive call do not appear. More than one record can exist for a structure, and the calls need not agree. Active and inactive are the calls of the source. How the source made its calls, unless noted: active means hit-call score of the fitted dose curve at least 0.9, where 1 is the maximum; inactive means score below 0.9.

What was measured:
[1] = read-out: E-selectin (Homo sapiens) (UniProt P16581); experiment: BSK_SAg_Eselectin: BioMAP Diversity Plus: SAg Assay for Eselectin Biomarker Activity (AID 2283091); conditions: primary human HUVEC with PBMC; actives raise or lower the signal
Procedure, shortened: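 Primary human endothelial cells and peripheral blood mononuclear cells were co-cultured and exposed to chemical for 24 hours. E-selectin levels were then quantified by ELISA, with bidirectional curve fitting normalised to DMSO controls.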

[2] = read-out: Monokine induced gamma interferon (MIG), CXCL9 (gene 4283); experiment: BSK_SAg_MIG: BioMAP Diversity Plus: SAg Assay for Monokine induced gamma interferon (MIG) Biomarker Activity (AID 2283092); conditions: primary human HUVEC with PBMC; actives raise or lower the signal
Procedure, shortened: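 Endothelial cells and PBMC were co-cultured, exposed to test chemicals, and sampled 24 h later. MIG was measured by ELISA, and responses were fitted in both directions relative to DMSO.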

[3] = BSK_SAg_PBMCCytotoxicity: PBMC Cytotoxicity Assessment in the BioMAP Diversity Plus: SAg Assay (AID 2283093); conditions: primary human HUVEC with PBMC;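 further: PBMC viability measured as Alamar Blue reduction fluorescence at 546/580 nm; fitted both ways against DMSO so a hit may be loss or gain of signal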;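 on AC50: PBMC superantigen activated with SEB plus TSST-1 one hour after compound addition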
Procedure, shortened: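 Human umbilical vein endothelial cells co-cultured with PBMC; PBMC (75,000/well) pre-treated with compound 1 h, then activated with SEB and TSST-1 (20 ng/mL final each) for 90 h. Alamar Blue added 6 h, fluorescence 546/580 nm; bidirectional fit versus DMSO.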

[4] = read-out: Interleukin-8 (IL8), CXCL8 (gene 3576); experiment: BSK_SAg_IL8: BioMAP Diversity Plus: SAg Assay for Interleukin-8 (IL8) Biomarker Activity (AID 2283094); conditions: primary human HUVEC with PBMC; actives raise or lower the signal
Procedure, shortened: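 Human umbilical vein endothelial cells co-cultured with PBMC, stimulated with superantigen; IL-8 measured by ELISA 24 h after chemical dosing. Bidirectional fitting versus DMSO; SRB staining in parallel cultures tracks cytotoxicity.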

[5] = BSK_SAg_Proliferation: Cell Proliferation Assessment in the BioMAP Diversity Plus: SAg Assay (AID 2283095); conditions: primary human HUVEC with PBMC
Procedure, shortened: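 Human umbilical vein endothelial cells co-cultured with PBMC; sulforhodamine B total-protein staining (0.1% SRB after 10% TCA fixation, absorbance 560 nm) at 96 h in sub-confluent culture. Fitted bidirectionally against DMSO.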

[6] = BSK_SAg_SRB: Viability Assessment in the BioMAP Diversity Plus: SAg Assay (AID 2283096); conditions: primary human HUVEC with PBMC;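 further: cells read one day after compound addition; hits may be either gain or loss of signal compared with DMSO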
Procedure, shortened: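 Endothelial/PBMC primary human co-culture; compound 24 h; fix 10% TCA, stain 0.1% SRB, A560; protein content as cytotoxicity proxy; bidirectional curve fit, DMSO = baseline.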

[7] = target: human CYP1A1, CYP1A1 (gene 1543) (UniProt P04798); experiment: NVS_ADME_hCYP1A1: NovaScreen (NVS) CYP450-related Enzyme Activity (ADME) Assay for human CYP1A1 (AID 2283100; active means hit-call score of the fitted dose curve at least 0.9, where 1 is the maximum)
Procedure, shortened: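 Compounds first went through duplicate single-concentration testing at 10 uM against purified CYP1A1. Those passing a threshold such as 30% inhibition entered singleton dose-response, highest concentration 20 uM. Signal was fluorescence measured after 1 hour.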

[8] = target: human CYP2B6, CYP2B6 (gene 1555) (UniProt P20813); experiment: NVS_ADME_hCYP2B6: NovaScreen (NVS) CYP450-related Enzyme Activity (ADME) Assay for human CYP2B6 (AID 2283101; active means hit-call score of the fitted dose curve at least 0.9, where 1 is the maximum)
Procedure, shortened: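 Cell-free recombinant enzyme assay with a fluorogenic substrate; fluorescence intensity read 1 hour after dosing. Loss of signal relative to acetonitrile negative control indicates inhibition. Primary screen run in duplicate at 10 uM, actives then tested in concentration series.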

[9] = target: human CYP19A1, CYP19A1 (gene 1588) (UniProt P11511); experiment: NVS_ADME_hCYP19A1: NovaScreen (NVS) CYP450-related Enzyme Activity (ADME) Assay for human CYP19A1 (AID 2283098; active means hit-call score of the fitted dose curve at least 0.9, where 1 is the maximum;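 on AC50: potency for inhibitors seen as loss of fluorescent enzyme signal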)
Protocol: (§1) NVS_ADME_hCYP19A1 is a biochemical, single-readout assay that uses extracted gene-proteins in a cell-free assay. Measurements were taken 0.5 hour after chemical dosing in a 384-well plate.NVS_ADME_hCYP19A1 is one of one assay component(s) measured or calculated from the NVS_ADME_hCYP19A1 assay. It is designed to make measurements of enzyme activity, a form of enzyme reporter, as detected with fluorescence intensity signals by Fluorescence technology.Data from the assay component NVS_ADME_hCYP19A1 was analyzed into 1 assay endpoint. This assay endpoint, NVS_ADME_hCYP19A1, was analyzed in the positive analysis fitting direction relative to Acetonitrile as the negative control and baseline of activity. Using a type of enzyme reporter, loss-of-signal activity can be used to understand changes in the enzymatic activity as they relate to the gene CYP19A1. Furthermore, this assay endpoint can be referred to as a primary readout, because this assay has produced multiple assay endpoints where this one serves a enzymatic activity function. To generalize the intended target to other relatable targets, this assay endpoint is annotated to the cyp intended target family, where the subfamily is steroidogenesis-related.
Binding assays used specific radioligands (tritiated, iodinated) with non-radioactive competitive displacement ligands in agonist or antagonist protocols (as indicated) and various reference compounds and inhibitors to titrate specific binding to receptors and transporters. Most enzyme assays (CYPs, kinases, phosphatases, proteases, HDACs) used recombinant protein and specific substrates (fluorescence mostly, some colorimetric and radioactive) and inhibitors, followed by a biochemical separation of substrate and product. All assays for the biochemical HTS were initially run in duplicate at a single concentration (10 uM for CYP450 assays and 25 uM for all others). […] Each assay was run with positive and negative controls, and concurrent controls on every plate. The follow-up (secondary) screen tested active chemical-pairs in concentration series, as well as a few additional assays not tested in the primary screen, some selected negative inactives, and several cases re-run in the concentration series for confirmatory purposes.

[10] = target: human CYP1A2, CYP1A2 (gene 1544) (UniProt P05177); experiment: NVS_ADME_hCYP1A2: NovaScreen (NVS) CYP450-related Enzyme Activity (ADME) Assay for human CYP1A2 (AID 2283102; active means hit-call score of the fitted dose curve at least 0.9, where 1 is the maximum)
Protocol: as §1, with “NVS_ADME_hCYP1A2” for “NVS_ADME_hCYP19A1”, “gene-proteins from insect cells” for “gene-proteins”, “96-well plate.NVS_ADME_hCYP1A2” for “384-well plate.NVS_ADME_hCYP19A1”, “NVS_ADME_hCYP1A2,” for “NVS_ADME_hCYP19A1,”, “CYP1A2.” for “CYP19A1.”, “xenobiotic metabolism. […]” for “steroidogenesis-related.”

Measured: AC50

Sequence of E-selectin (Homo sapiens) (P16581 whole entry, looked up): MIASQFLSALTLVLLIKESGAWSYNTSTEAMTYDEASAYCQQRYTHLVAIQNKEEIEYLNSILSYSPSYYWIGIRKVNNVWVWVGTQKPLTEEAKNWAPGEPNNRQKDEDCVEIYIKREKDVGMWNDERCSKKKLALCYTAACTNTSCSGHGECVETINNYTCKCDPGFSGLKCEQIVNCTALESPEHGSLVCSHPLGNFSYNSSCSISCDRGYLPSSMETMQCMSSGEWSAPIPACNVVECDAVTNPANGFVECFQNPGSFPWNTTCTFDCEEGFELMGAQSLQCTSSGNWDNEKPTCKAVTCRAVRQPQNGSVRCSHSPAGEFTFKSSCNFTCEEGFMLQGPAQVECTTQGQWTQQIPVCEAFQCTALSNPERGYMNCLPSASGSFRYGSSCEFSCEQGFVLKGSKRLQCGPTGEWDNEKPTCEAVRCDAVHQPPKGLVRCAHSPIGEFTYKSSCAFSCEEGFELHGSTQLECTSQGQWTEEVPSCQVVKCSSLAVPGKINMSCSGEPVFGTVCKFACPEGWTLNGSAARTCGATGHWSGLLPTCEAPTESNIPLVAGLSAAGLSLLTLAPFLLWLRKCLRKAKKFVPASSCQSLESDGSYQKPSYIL
Sequence of human CYP1A1, CYP1A1 (gene 1543) (P04798 whole entry, looked up): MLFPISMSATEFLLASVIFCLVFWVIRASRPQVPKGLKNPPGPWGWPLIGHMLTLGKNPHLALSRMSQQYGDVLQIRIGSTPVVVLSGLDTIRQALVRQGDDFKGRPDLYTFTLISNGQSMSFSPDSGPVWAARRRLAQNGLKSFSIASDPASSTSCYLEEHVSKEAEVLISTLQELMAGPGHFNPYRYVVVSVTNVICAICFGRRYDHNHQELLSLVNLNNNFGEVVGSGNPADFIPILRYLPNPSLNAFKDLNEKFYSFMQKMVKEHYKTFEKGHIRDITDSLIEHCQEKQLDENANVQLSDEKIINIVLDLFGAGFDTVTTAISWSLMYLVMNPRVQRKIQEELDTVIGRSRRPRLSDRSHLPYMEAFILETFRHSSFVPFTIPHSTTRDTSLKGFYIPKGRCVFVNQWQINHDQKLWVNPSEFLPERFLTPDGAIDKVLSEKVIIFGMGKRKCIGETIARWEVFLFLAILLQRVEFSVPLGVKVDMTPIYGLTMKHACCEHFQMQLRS
Sequence of human CYP19A1, CYP19A1 (gene 1588) (P11511 whole entry, looked up): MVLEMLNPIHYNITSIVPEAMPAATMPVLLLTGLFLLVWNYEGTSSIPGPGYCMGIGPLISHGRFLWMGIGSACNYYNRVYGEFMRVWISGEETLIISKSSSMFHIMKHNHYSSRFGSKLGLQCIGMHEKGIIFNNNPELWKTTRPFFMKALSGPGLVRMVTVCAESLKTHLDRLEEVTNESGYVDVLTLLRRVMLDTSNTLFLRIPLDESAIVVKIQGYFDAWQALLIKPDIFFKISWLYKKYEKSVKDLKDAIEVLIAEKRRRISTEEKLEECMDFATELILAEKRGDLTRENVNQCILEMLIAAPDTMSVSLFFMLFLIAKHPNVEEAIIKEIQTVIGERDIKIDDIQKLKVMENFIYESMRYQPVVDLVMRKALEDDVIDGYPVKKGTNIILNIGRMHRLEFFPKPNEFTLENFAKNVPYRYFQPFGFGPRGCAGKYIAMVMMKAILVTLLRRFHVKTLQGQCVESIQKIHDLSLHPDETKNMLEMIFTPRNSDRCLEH
Sequence of human CYP2B6, CYP2B6 (gene 1555) (P20813 whole entry, looked up): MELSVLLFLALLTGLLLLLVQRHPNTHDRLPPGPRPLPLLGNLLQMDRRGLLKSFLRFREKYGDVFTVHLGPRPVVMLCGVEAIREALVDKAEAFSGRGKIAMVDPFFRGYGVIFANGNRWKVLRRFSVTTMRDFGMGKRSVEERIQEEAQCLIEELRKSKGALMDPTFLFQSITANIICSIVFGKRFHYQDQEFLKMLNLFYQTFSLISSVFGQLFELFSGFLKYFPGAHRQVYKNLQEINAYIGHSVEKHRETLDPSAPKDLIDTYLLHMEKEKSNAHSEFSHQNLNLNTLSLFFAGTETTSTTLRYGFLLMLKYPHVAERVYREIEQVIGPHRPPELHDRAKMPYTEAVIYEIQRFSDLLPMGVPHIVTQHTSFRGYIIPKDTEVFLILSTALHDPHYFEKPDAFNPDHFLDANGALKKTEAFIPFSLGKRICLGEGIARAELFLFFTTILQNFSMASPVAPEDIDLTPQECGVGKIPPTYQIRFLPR
Sequence of human CYP1A2, CYP1A2 (gene 1544) (P05177 whole entry, looked up): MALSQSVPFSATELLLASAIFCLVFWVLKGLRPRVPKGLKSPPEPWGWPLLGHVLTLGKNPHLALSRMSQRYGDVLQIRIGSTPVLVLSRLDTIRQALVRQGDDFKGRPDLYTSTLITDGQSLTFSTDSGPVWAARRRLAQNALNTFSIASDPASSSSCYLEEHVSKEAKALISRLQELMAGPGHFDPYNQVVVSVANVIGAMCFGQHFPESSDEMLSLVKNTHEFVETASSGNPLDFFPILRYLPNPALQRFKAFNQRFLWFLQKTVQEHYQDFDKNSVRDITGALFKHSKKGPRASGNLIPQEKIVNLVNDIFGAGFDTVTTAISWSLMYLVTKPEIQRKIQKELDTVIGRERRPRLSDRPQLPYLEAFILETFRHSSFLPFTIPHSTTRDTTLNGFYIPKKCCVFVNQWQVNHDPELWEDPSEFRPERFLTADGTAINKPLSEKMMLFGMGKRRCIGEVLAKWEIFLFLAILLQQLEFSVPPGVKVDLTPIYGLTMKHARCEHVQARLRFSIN

c1ccc(OCCOc2ccccc2)cc1
inactive: [1] | [2] | [3] | [4] | [5] | [6]

C#C[C@]1(O)CC[C@H]2[C@@H]3CCc4cc(O)ccc4[C@H]3CC[C@@]21C
active: [5] 5.51 µM | [6] 5.5 µM
not listed: [9] | [10]
inactive: all other assays above

O=C(O)C(F)(F)OC(F)(F)C(F)(F)OC(F)(F)C(F)(F)C(F)(F)C(F)(F)F
active: [6] 30 µM
inactive: [1] | [2] | [3] | [4] | [5] | [6]

CCCCC/C=C\C=C\C(=O)OCC
active: [9] 15.6 µM

COC(=O)c1ccc(C(=O)OC)cc1
inactive: [1] | [2] | [3] | [4] | [5] | [6]

CC(=O)C1=C(C)[C@@H]2C[C@@]3(C1)[C@H](C)CC[C@H]3C2(C)C
inactive: [9]

O=C(O)C(F)(F)C(F)(F)C(F)(F)C(F)(F)C(F)(F)C(F)(F)C(F)(F)C(F)F
inactive: [1] | [2] | [3] | [4] | [5] | [6]

CCCCCCCCCC(=O)OCC
inactive: [2] | [4] | [6]
active: [1] 20 µM | [3] 34.1 µM | [5] 33.5 µM

CCCCCCCCOC(=O)c1ccc(O)cc1
active: [9] 7.86 µM

CC1=CC(C)C(C=O)C(C)C1 (stereo not drawn) (tested in a mixture with another compound)
inactive: [1] | [2] | [3] | [4] | [5] | [6]

CCOC(=O)CCCCCCCCC(=O)OCC
inactive: [1] | [2] | [3] | [4] | [5] | [6]

CC=CC(=O)C1=C(C)C=CCC1(C)C
active: [4] 16 nM
inactive: [1] | [2] | [3] | [5] | [6]

CC/C(=C(\c1ccccc1)c1ccc(OCCN(C)C)cc1)c1ccccc1
inactive: [9] | [8]
active: [1] 11.6 µM and 12.5 µM | [2] 14.1 µM and 11.3 µM | [3] 6.22 µM and 6.86 µM | [4] 18.3 µM and 7.16 µM | [5] 4.55 µM and 5.13 µM | [6] 10.3 µM and 9.96 µM

CCOC(=O)C=Cc1ccccc1
inactive: [1] | [2] | [3] | [4] | [5] | [6]

C=C(C)C(N)=O
not listed: [7] | [8] | [9]
inactive: all other assays above

CC(=O)OC(C)(C)C
inactive: [9]

O=C(c1ccc(OCCN2CCCCC2)cc1)c1c(-c2ccc(O)cc2)sc2cc(O)ccc12
active: [1] 37.4 µM | [2] 34.7 µM | [3] 26.2 µM | [4] 28900 nM | [5] 14.6 µM | [6] 24.1 µM | [9] 4.25 µM [middle of 4 runs] | [7] 6.33 µM

C[C@]12CC[C@@H]3c4ccc(O)cc4CC[C@H]3[C@@H]1CC[C@@H]2O
active: [2] 20 µM | [5] 13.5 µM | [6] 10.3 µM
inactive: [1] | [3] | [4] | [9]

CC(C)(C)c1cccc(O)c1
inactive: [1] | [2] | [3] | [4] | [5] | [6]

C=CC(=O)OCC(CO)(COC(=O)C=C)COC(=O)C=C
active: [1] 0.333 µM | [2] 0.601 µM | [3] 0.0476 µM | [4] 219 nM | [5] 0.0305 µM | [6] 2.13 µM

C=C(C)C(=O)OCCC(F)(F)C(F)(F)C(F)(F)C(F)(F)C(F)(F)C(F)(F)C(F)(F)C(F)(F)F
inactive: [1] | [2] | [3] | [4] | [5] | [6]

OCC(F)(OC(F)(F)C(F)(OC(F)(F)C(F)(F)C(F)(F)F)C(F)(F)F)C(F)(F)F (stereo not drawn)
active: [1] 2.96 µM and 3.23 µM | [3] 2.03 µM and 1.97 µM | [4] 2.22 µM and 2.66 µM | [5] 2.09 µM and 2.02 µM | [6] 5.05 µM and 3.37 µM
inactive: [2]

CCCCOCCOCCO
inactive: [1] | [2] | [3] | [4] | [5] | [6]

Nc1ccc(N)c([N+](=O)[O-])c1
inactive: [1] | [2] | [4] | [5] | [6]

CC(C)Cc1ccc(C(C)C(=O)O)cc1 (stereo not drawn)
inactive: [1] | [2] | [3] | [4] | [5] | [6]
